# From PubChem BioAssay
# IDE act – activators of human insulin-degrading enzyme in cells; HEK cells, FAbeta-B cleavage, fluorescence polarization; 0% vehicle, 100% cell-free pure enzyme wells; activation, % at 5.96 µM; 340,000 tested, 0.073% active; AID 493087;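 active = activation above the mean of all tested compounds plus 3 SD, set per screening campaign, cut at about 17% in these data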
# CRFBP-R2 block – antagonists of CRF-binding protein/CRF-R2 receptor complex; AID 588475; 350,000 tested, 0.59% active; HEK293 CRF-R2/CRF-BP, CRF-induced calcium fluorescence; inhibition, % at 11.8 µM;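 active = inhibition of the ligand-induced calcium signal above about 50% at the single tested concentration, limit read from the data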
# RTF Ca sens inh – cardiac RTF calcium desensitization. AID 493244. inhibition, % at 7.15 µM. IANBD-labeled cardiac RTF, Ca2+ fluorescence. 340,000 tested, 0.12% active. P19429+P45379;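 active = inhibition above the mean inhibition of all tested compounds plus 3 SD, cut at about 17% in these data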;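 also: assay run at fixed EC70 calcium of 1.6 mM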
# IDE inh – inhibitors of human insulin-degrading enzyme in cells; AID 434962; P14735; HEK cells, FAbetaB cleavage, fluorescence polarization; inhibition, % at 5.59 µM; 320,000 tested, 0.41% active;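 active = percent inhibition above the average of all tested compounds plus 3 SD, set per screening campaign, cut at about 16% in these data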;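 also: IDE supplied by intact live HEK cells; FP after avidin binding of uncleaved biotin substrate so inhibition keeps polarization high; 0% = DMSO wells and 100% = 60 µM reference IDE inhibitor Ii1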
# CRFBP-R2 agonist – CRF-BP/CRF-R2 complex agonism; HEK293 CRF-R2/CRF-BP, calcium dye fluorescence (FLIPR); percent of saturating CRF peptide response; activation, % at 13.2 µM; 350,000 tested, 0.46% active;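 active = activation of at least 50%, plus an integration ratio under a set limit after plate pattern correction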;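 also: plate controls were neutral control wells without compound for no effect and CRF at EC100 for full effect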
# cardiac RTF act – increases calcium sensitivity of human cardiac regulated thin filaments. P19429+P45379. IANBD-labeled TnC RTF fluorescence at EC20 calcium; 0% EC20 calcium, 100% full calcium. activation, % at 7.2 µM. 340,000 tested, 0.24% active;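 active = activation above the mean over all tested compounds plus 3 SD, cut at about 30% in these data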;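 also: rise in fluorescence read as greater calcium sensitivity of cardiac thin filaments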
# IDE cell inh cf – confirmation of human insulin-degrading enzyme inhibitors in cells. 1,200 tested, 51% active. shares compounds with IDE inh. HEK cells, FAbetaB cleavage, fluorescence polarization. AID 435028. inhibition, % at 5.59 µM;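 active = mean inhibition across triplicate wells above the cutoff set by the earlier primary insulin-degrading enzyme screen, cut at about 16% in these data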;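 also: 0% = DMSO wells and 100% = 60 µM reference IDE inhibitor Ii1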
# HEK293 tox – kills HEK cells in IDE inhibitor counter-screen; HEK293 cytotoxicity, ATP luminescence; 1,200 tested, 28% active; AID 449730; shares compounds with IDE inh; inhibition, % at 5.59 µM; in the data active = inhibition above about 22%;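 also: 0% = vehicle wells and 100% = reference cytotoxic drug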
# IDE FP artifact – fluorescence interference counter-screen for IDE inhibitors; shares compounds with IDE inh; FP counterscreen for fluorescent artifacts, IDE probe project; IC50, µM; 30 tested, under 10 active; AID 588718; call rule not given here
# Starred values were filed as active, the others as inactive; . = no result given. In the library only some 1.5% were active in any assay of this set; here they are far more common.
SMILES,IDE act,CRFBP-R2 block,RTF Ca sens inh,IDE inh,CRFBP-R2 agonist,cardiac RTF act,IDE cell inh cf,HEK293 tox,others
O=C(CSc1nnc(-c2cccc(Cl)c2)n1Cc1ccco1)Nc1ccc2c(c1)OCCO2,.,.,.,.,.,.,.,.,IDE FP artifact=>54.7
O=C(CSc1nnc(-c2ccncc2)n1-c1ccccc1)NC1CC1,-0.8,1.1,0.4,5.7,-1.1,-0.8,.,.,
CCN(CC)C(=O)Cn1cc(C(=O)C(=O)N2CC=C(c3ccccc3)CC2)c2ccccc21,-22.3,-11.7,-9.8,18.9*,4.5,0.9,20.6*,9.0,
CN(C)c1ccc(/C=C2\C(=N)N3N=C(CC(=O)N4CCCCC4)SC3=NC2=O)cc1,-58.0,-65.4,-20.2,20.8*,55.1*,28.8,49.3*,8.8,
O=C(CSc1ccsc1[N+](=O)[O-])N1CCN(c2ccc(Cl)cc2)CC1,-11.6,32.4,-13.7,24.6*,0.1,-11.1,4.8,16.0,
Brc1ccc2[nH]c3c(NCc4ccccn4)ncnc3c2c1,.,-14.7,.,64.1*,0.7,.,38.1*,22.4*,
C=CCn1c(O)c(N=NC(=S)Nc2cccc(OC)c2)c2ccccc21,-5.9,40.7,2.0,18.7*,-0.9,-11.0,7.2,81.7*,
COc1cc2ncnc(NCc3cccc(F)c3F)c2cc1OC,-8.8,-12.0,-10.3,18.3*,-0.4,6.0,1.0,12.7,
CCOc1ccc(/C=C2\SC(=S)NC2=O)cc1OC,3.0,7.2,-7.1,0.3,-0.1,-1.7,.,.,
CO/N=C/C=C1/N(C)c2ccccc2C1(C)C,6.0,-4.0,-2.9,1.7,-0.2,1.1,.,.,
COc1cccc(-c2nnc(SCc3nc4ccccc4[nH]3)n2Cc2ccco2)c1,.,.,.,.,.,.,.,.,IDE FP artifact=>54.7
Cc1cc(C)cc(Nc2cnn(C34CC5CC(CC(CC(=O)O)(C5)C3)C4)c(=O)c2Cl)c1,-30.6,10.1,1.4,31.5*,-1.9,5.0,18.4*,11.6,
NS(=O)(=O)c1cccc(NC(=O)COC(=O)Cc2ccc(S(=O)(=O)N3CCOCC3)s2)c1,0.5,-1.8,-8.5,.,0.5,-1.2,.,.,
Cn1c(SCC(=O)c2ccc(O)cc2O)nnc1-c1ccccc1,-3.0,-3.8,5.7,1.0,0.7,-5.0,.,.,
C/C(=N\Nc1ncnc2sc(C)c(C)c12)c1ccccn1,-16.2,-139.1,-15.0,47.8*,64.0*,-1.6,35.7*,118.2*,
CCCN1CCC2(CC1)C(C#N)=C(N)Oc1c2sc2nc(C)cc(C)c12,-13.4,-6.8,-17.9,22.8*,1.9,3.7,7.3,11.8,
CSc1ncccc1C(=O)Nc1ccc(OC(F)(F)F)cc1,7.3,17.4,7.7,-0.3,1.1,3.4,.,.,
O=c1oc2c(CN3CCOCC3)c(O)ccc2c2c1CCC2,-1.5,10.8,0.0,1.9,-0.9,-2.0,.,.,
Cc1cccc(Nc2cnn(C34CC5CC(CC(CC(=O)O)(C5)C3)C4)c(=O)c2Cl)c1,-13.1,-4.3,5.2,20.6*,-0.3,-2.5,12.2,5.9,
NC(N)=NC(N)=Nc1cccc2ccccc12,7.6,-14.4,-6.4,17.0*,-0.3,-3.4,-2.0,13.1,
N#Cc1ccccc1CN1C(=O)S/C(=C/c2cccn2-c2ccc(C(=O)O)cc2)C1=O,3.0,-2.8,3.3,2.6,-0.2,3.5,.,.,
CCOC(=O)C1=C(CSc2nc(CC)c(C)cc2C#N)OC(N)=C(C#N)C1c1ccc(OC)cc1 (stereo unspecified),-2.7,-26.9,-12.7,21.6*,15.9,11.0,3.1,11.7,
CCCCCCN(C(=O)CCl)c1ccccc1,1.2,-2.3,-6.0,-0.2,-0.4,0.3,.,.,
Cc1ccccc1CCNC(=O)CCn1nc(C)c2c(C)n(-c3ccccc3)nc2c1=O,3.5,-3.5,-8.6,2.2,0.7,-1.3,.,.,
Cc1ccc(N2CCN(CCc3nc4cc(NC(=O)c5ccco5)ccc4n3C)CC2)cc1,-1.5,6.7,-7.9,19.4*,-0.4,4.5,7.7,21.1,
SMILES,IDE act,CRFBP-R2 block,RTF Ca sens inh,IDE inh,CRFBP-R2 agonist,cardiac RTF act,IDE cell inh cf,HEK293 tox,others
CC(C)Cc1csc(NC(=O)c2ccccc2Cl)c1C(=O)O,4.9,4.0,-7.5,2.3,-0.5,2.7,.,.,
COCn1c(-c2cccc(Br)c2)nc2ccccc21,-14.2,-17.2,-4.5,16.7*,-1.0,-4.3,-0.2,19.1,
O=C(Nc1ccccc1SCC1CSc2nc3ccccc3c(=O)n21)c1ccccc1 (stereo unspecified),-36.8,66.6*,-4.6,18.2*,-3.1,-2.4,9.9,19.7,
CCOc1ccccc1/C=C/C(=O)N1CCN(C(=O)c2ccco2)CC1,1.9,-13.2,-3.3,4.0,-2.9,-5.7,.,.,
Cc1cccc(OCC(=O)NCC(=O)N/N=C/c2cc(Br)ccc2OCc2ccccc2)c1,2.1,-4.4,-1.8,32.2*,0.8,7.3,5.2,5.2,
COC(=O)C1=C(C)N=c2s/c(=C/c3ccoc3)c(=O)n2C1c1ccccc1 (stereo unspecified),-9.5,5.7,-8.4,27.8*,3.6,4.1,28.6*,14.0,
COc1cccc(CNC2CCCC2)c1,1.0,0.6,-5.4,0.5,-2.0,-1.7,.,.,
Cn1c(SCc2nc3ccccc3[nH]2)nnc1-c1cccc(Cl)c1,.,.,.,.,.,.,.,.,IDE FP artifact=>54.7
Cn1c(N)c(C(=O)COC(=O)c2ccc(-c3ccccc3)cc2)c(=O)n(C)c1=O,-8.0,1.2,1.4,6.8,7.7,-0.2,.,.,
COc1ccccc1C(=O)Nc1ccccc1SC(=O)c1ccccc1OC,-20.9,7.4,-6.3,42.8*,1.2,-2.6,11.2,29.5*,
C=CCn1c(SCC(=O)N2CCN(C(=O)c3ccco3)CC2)nc2sc(CC)cc2c1=O,-14.1,-9.6,-11.6,21.0*,-0.8,-7.2,9.9,8.2,
CC(=O)N(C1=C(Cl)C(=O)c2ccccc2C1=O)C1CCCCC1,-68.3,3.6,-0.7,49.8*,-1.8,-3.3,63.6*,123.8*,
